Where “and” joins values, the source holds several entries; their conditions need not be identical. Equal entries are not always repeated. Among all 5,500 compounds or so, about 2,000 (36%) were called active. Roughly 18% stayed inconclusive and do not appear here. No stated cut-off is given here; in the data, active means normalized growth mostly below about 0.91 (no sharp cut-off); inconclusive means no clear call, values can overlap the other calls; inactive means mostly above about 0.92. The list shows a part of the results.
Assay: chemical genetic growth profiling, strain panel (AID 1159580);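 further: tested at 20 µM; growth read once vehicle control cultures reached saturation at 30 °C; 1 = growth at the plate median or of vehicle wells; lower values mean less growth of the strain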
Conditions: S. cerevisiae deletion strains, growth OD

Measured: normalized growth

CCN(CC)CCNC(=O)c1cc(Cl)c(N)cc1OC
inactive: locus YAL013W, strain DEP1, active compounds read low 1.01 | locus YAL021C, strain ccr4, active compounds read low 0.992 | locus YAL026C, strain drs2, active compounds read low 0.998 | locus YAL030W, strain snc1, active compounds read low 0.974 | locus YAL040C, strain CLN3, active compounds read low 0.981 | locus YBL061C, strain skt5, active compounds read low 0.976 | locus YBR009C, strain hhf1, active compounds read low 0.987 | locus YBR021W, strain FUR4, active compounds read low 1.02 | locus YBR023C, strain chs3, active compounds read low 0.984 | locus YBR171W, strain sec66, active compounds read low 0.979 | locus YBR229C, strain ROT2, active compounds read low 1.01 | locus YBR231C, strain swc5, active compounds read low 0.996 | locus YBR279W, strain paf1, active compounds read low 0.992 | locus YCL011C, strain gbp2, active compounds read low 0.94 | locus YCL016C, strain dcc1, active compounds read low 0.948 | locus YCL029C, strain bik1, active compounds read low 0.993 | locus YCL061C, strain MRC1 (second series), active compounds read low 1.01 | locus YCL061C, strain MRC1, active compounds read low 0.988 | locus YCL069W, strain vba3, active compounds read low 0.985 | locus YCR088W, strain abp1, active compounds read low 0.991 | locus YDL005C, strain med2, active compounds read low 0.986 | locus YDL035C, strain GPR1, active compounds read low 1.01 | locus YDL040C, strain nat1, active compounds read low 0.988 | locus YDL074C, strain BRE1, active compounds read low 1.02 | locus YDL101C, strain DUN1, active compounds read low 1 | locus YDL134C, strain PPH21, active compounds read low 1.01 | locus YDL185W, strain tfp1, active compounds read low 0.996 | locus YDL192W, strain arf1, active compounds read low 1.01 | locus YDR001C, strain nth1, active compounds read low 0.968 | locus YDR069C, strain doa4, active compounds read low 0.962 | locus YDR101C, strain arx1, active compounds read low 0.985 | locus YDR137W, strain rgp1, active compounds read low 0.967 | locus YDR150W, strain NUM1, active compounds read low 1.02 and 1.01 | locus YDR159W, strain sac3, active compounds read low 1.01 | locus YDR162C, strain NBP2, active compounds read low 1.01 | locus YDR195W, strain ref2 0.974 | locus YDR297W, strain sur2, active compounds read low 0.984 | locus YDR318W, strain mcm21, active compounds read low 0.996 | locus YDR334W, strain swr1, active compounds read low 0.93 | locus YDR335W, strain msn5, active compounds read low 0.976 | locus YDR363W, strain ESC2, active compounds read low 1.02 | locus YDR388W, active compounds read low 0.995 | locus YDR392W, strain spt3, active compounds read low 0.975 | locus YDR502C, strain sam2, active compounds read low 0.988 | locus YEL003W, strain gim4, active compounds read low 0.994 | locus YEL037C, strain rad23, active compounds read low 0.976 | locus YEL061C, strain CIN8 (second series), active compounds read low 0.978 | locus YEL061C, strain CIN8, active compounds read low 1.01 | locus YER002W, strain NOP16, active compounds read low 0.994 | locus YER015W, strain faa2, active compounds read low 0.979 | locus YER016W, strain bim1, active compounds read low 0.994 | locus YER110C, active compounds read low 0.994 | locus YER111C, strain swi4, active compounds read low 0.988 | locus YER155C, strain BEM2 (second series), active compounds read low 1.03 | locus YER155C, strain BEM2, active compounds read low 0.999 | locus YER167W, strain BCK2, active compounds read low 1.01 | locus YFR010W, strain ubp6, active compounds read low 0.969 | locus YGL078C, strain dbp3, active compounds read low 0.997 | locus YGL086W, strain mad1, active compounds read low 0.993 | locus YGL167C, strain pmr1, active compounds read low 0.972 | locus YGL173C, strain kem1, active compounds read low 0.98 | locus YGL227W, strain vid30, active compounds read low 0.977 | locus YGL240W, strain doc1, active compounds read low 1.01 | locus YGL248W, strain PDE1, active compounds read low 1.01 | locus YGL253W, strain hxk2, active compounds read low 0.981 | locus YGR078C, strain PAC10, active compounds read low 1.02 | locus YGR135W, strain pre9, active compounds read low 0.998 | locus YGR229C, strain SMI1, active compounds read low 1.01 and 1.02 | locus YGR252W, strain gcn5, active compounds read low 0.958 | locus YHR013C, strain ard1, active compounds read low 0.955 | locus YHR027C, strain rpn1, active compounds read low 0.963 | locus YHR030C, strain SLT2, active compounds read low 1.01 and 1.07 | locus YHR079C, strain IRE1 (second series), active compounds read low 0.994 | locus YHR079C, strain IRE1, active compounds read low 1.07 | locus YHR094C, strain hxt1, active compounds read low 0.992 | locus YHR129C, strain ARP1, active compounds read low 1 | locus YHR142W, strain chs7, active compounds read low 0.939 | locus YHR200W, strain rpn10, active compounds read low 0.994 | locus YIL066C, strain RNR3, active compounds read low 1.02 | locus YIL073C, strain SPO22, active compounds read low 1.02 | locus YIL125W, strain kgd1, active compounds read low 0.993 | locus YIR030C, strain dcg1, active compounds read low 1 | locus YJL092W, strain hpr5, active compounds read low 0.978 | locus YJL095W, strain BCK1 (second series), active compounds read low 0.978 | locus YJL095W, strain BCK1, active compounds read low 1 and 1.04 | locus YJL115W, strain asf1, active compounds read low 0.953 | locus YJL129C, strain trk1, active compounds read low 0.997 | locus YJL134W, strain LCB3, active compounds read low 1.01 | locus YJL154C, strain vps35, active compounds read low 0.971 | locus YJL164C, strain tpk1, active compounds read low 1.01 | locus YJL166W, strain qcr8, active compounds read low 0.956 | locus YJL168C, strain set2, active compounds read low 0.992 | locus YJL187C, strain SWE1 (second series), active compounds read low 1.02 | locus YJL187C, strain SWE1, active compounds read low 0.989 | locus YJR043C, strain POL32, active compounds read low 0.996 | locus YJR066W, strain TOR1, active compounds read low 1

From PubChem BioAssay AID1159580 (chemical genetic matrix, 2015)
